Results filed as inconclusive are left out. Active and inactive are the calls of the source. Unless noted, the call rests on the fitted dose curve; in most records, active means well fitted curve in the direction sought with a large enough effect in the repeat runs; inconclusive means weak or mixed curves; inactive means no such curve, though single readings can be large; an effect the other way counts as inactive or inconclusive.
Key:
[1] = qHTS assay to identify small molecule antagonists of the sonic hedgehog signaling (Shh) pathway (AID 1259369; calls by dose curve; further: nearly all actives have a fitted effect of over 45% in size)
Method in brief: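 For antagonist detection, the reporter line received test compounds together with conditioned medium, incubated 24hr at 37 C, 5% CO2, then luminescence was recorded following 30min room-temperature luciferase reagent incubation.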

[2] = qHTS assay to identify small molecule agonists of the androgen receptor (AR) signaling pathway in the presence of an antagonist - cell viability counter screen (AID 1259379);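 further: MDA-kb2 human breast cancer cells carrying an MMTV luciferase reporter; series mostly up to about 92 µM; nearly all actives have a fitted effect of over 25% in size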
Method in brief: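 Seed MDA-kb2 at 3,000 cells/well; incubate 5 hr, 37C, 0% CO2. Add nilutamide to 3.0uM final, then pin compounds at 15 concentrations. Incubate 16 hr. Add CellTiter-Fluor at 15 hr, read fluorescence after 1 hr.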

[3] = qHTS assay to identify small molecule agonists of the estrogen receptor beta (ER-beta) signaling pathway - cell viability counter screen (AID 1259380); further: nearly all actives have a fitted effect of over 30% in size
Method in brief: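 CellTiter-Glo read, 30 min RT, same wells as bla assay; cells ER-beta-UAS-bla HEK293T; 16 hr compound, 37C; medium 2% charcoal-stripped FBS.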

[4] = qHTS assay to identify small molecule antagonists of the estrogen receptor beta (ER-beta) signaling pathway - cell viability counter screen (AID 1259382); further: series mostly up to about 92 µM; nearly all actives have a fitted effect of over 55% in size
Method in brief: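 In this multiplexed counter screen, cells were seeded at 2,000 per well in medium with 2% charcoal-stripped FBS and incubated 6 hr before compound and 1nM final E2 were added. Sixteen hours later, ATP-based luminescence reported viability.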

[5] = target: Estrogen receptor (Homo sapiens) (UniProt P03372); experiment: qHTS assay to identify small molecule agonists of the estrogen receptor alpha (ER-alpha) signaling pathway in the presence of an antagonist (AID 1259383; calls by dose curve; further: top concentration of the series differs between compounds; nearly all actives have a fitted effect of over 15% in size)
Method in brief: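 Stably transfected VM7Luc4E2 reporter cells, kept 5 days in charcoal-stripped serum, received ICI-182,780 at 10.0nM final before compound addition. Following 22hr incubation at 37C and 5% CO2, luciferase signal was read by luminescence.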

[6] = qHTS assay to identify small molecule agonists or antagonists of the thyroid stimulating hormone receptor (TSHR) signaling pathway - wild type cell line counter screen (AID 1259384; calls by dose curve)
Method in brief: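 Wild-type Hek293 cells, 800/well, 18 h at 37C, then compound with Ro20-1724 for 30 min RT. cAMP by HTRF (cAMP-d2/anti-cAMP cryptate), 1 h RT, fluorescence read. 15 concentrations, triplicates.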

[7] = target: Thyrotropin receptor (Homo sapiens) (UniProt P16473); experiment: qHTS assay to identify small molecule antagonists of the thyroid stimulating hormone receptor (TSHR) signaling pathway (AID 1259385; calls by dose curve; further: nearly all actives have a fitted effect of over 20% in size)
Method in brief: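 TSHR-HEK293 cells (800/well) plated 18 h, then compounds with Ro20-1724 and TSH at 1.5 ng/mL final, 30 min at room temperature. cAMP quantified by HTRF (cAMP-d2/anti-cAMP-cryptate, 1 h); 15 concentrations in triplicate.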

[8] = qHTS assay to identify small molecule agonists of the estrogen receptor alpha (ER-alpha) signaling pathway in the presence of an antagonist - cell viability counter screen (AID 1259386);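 further: series mostly up to about 92 µM; cells exposed to compounds for 22 h at 37 °C before the viability read; nearly all actives have a fitted effect of over 30% in size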
Method in brief: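 Viability counter screen using VM7Luc4E2 (full-length ER-alpha, four ERE-luciferase). The cells were treated with compounds alongside ICI-182,780 10.0nM for 22hr, and live-cell protease fluorescence was quantified with CellTiter-Fluor.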

[9] = target: Progesterone receptor (Homo sapiens) (UniProt P06401); experiment: qHTS assay to identify small molecule agonists of the progesterone receptor (PR) signaling pathway (AID 1346784; calls by dose curve; further: nearly all actives have a fitted effect of over 30% in size)
Method in brief: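 Agonist qHTS: compounds pinned onto 3,000 PR-UAS-bla HEK 293T cells per well in charcoal-stripped serum medium, 16hr at 37C, then beta-lactamase activity measured by LiveBLAzer FRET fluorescence after 2 hours at room temperature.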

[10] = target: Progesterone receptor (Homo sapiens) (UniProt P06401); experiment: qHTS assay to identify small molecule antagonists of the progesterone receptor (PR) signaling pathway (AID 1346795; active means well fitted inhibition curve with a large enough effect in the signal ratio in the repeat runs, not every such curve was filed as active; the % refers to the signal ratio)
Method in brief: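 Antagonist mode with agonist R5020 at 1 nM final and 16 hr incubation at 37C. Reporter was beta-lactamase driven by UAS in HEK293T (PR-UAS-bla), 2% charcoal-stripped serum; signal from LiveBLAzer FRET substrate, 2 hr at room temperature.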

[11] = qHTS assay to identify small molecule agonists of the progesterone receptor (PR) signaling pathway - cell viability counter screen (AID 1346799; calls by dose curve; further: nearly all actives have a fitted effect of over 45% in size)
Method in brief: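 Cytotoxicity measured by CellTiter-Glo luminescence (30 min, RT) in the same wells as the PR beta-lactamase agonist read. Those HEK293T cells had 16 h compound treatment at 37 C in 2% charcoal-stripped FBS medium.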

[12] = qHTS assay to identify small molecule antagonists of the TGF-beta/Smad signaling pathway - cell viability counter screen (AID 1346824); further: nearly all actives have a fitted effect of over 50% in size
Method in brief: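 SBE-bla HEK 293T cells, incubated overnight, then compound plus 0.25 ng/mL TGF-beta1 (stock added) for 5 hr at 37 C. Viability was read in the same wells by CellTiter-Glo luminescence after 30 min at room temperature.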

[13] = qHTS assay to identify small molecule agonists of the TGF-beta/Smad signaling pathway - cell viability counter screen (AID 1346829); further: top concentration of the series differs between compounds; nearly all actives have a fitted effect of over 45% in size
Method in brief: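 In parallel with the Smad reporter read, viability of HEK 293T cells stably carrying SBE-bla is quantified by ATP luminescence following 5 hr compound treatment.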

[14] = qHTS assay to identify small molecule agonists of the TGF-beta/Smad signaling pathway (AID 1346859; active means well fitted activation curve with a large enough effect in the signal ratio in the repeat runs, not every such curve was filed as active; the % refers to the signal ratio; further: series mostly up to about 77 µM)
Method in brief: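 Fluorescence (ex 405 nm; em 460 and 530 nm) was read 2 h after LiveBLAzer FRET substrate at RT. The preceding compound treatment of overnight-plated SBE-bla HEK293T cells lasted 5 h at 37 C.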

[15] = target: Thyrotropin-releasing hormone receptor (Homo sapiens) (UniProt P34981); experiment: qHTS assay to identify small molecule antagonists of the thyrotropin-releasing hormone receptor (TRHR) signaling pathway (AID 1346877; active means well fitted inhibition curve with a large enough effect in the repeat runs, not every such curve was filed as active; further: series mostly up to about 51 µM)
Method in brief: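 Following an 18 h incubation at 37 °C and a 2 h calcium dye load, TRHR-HEK293 cells were exposed to compound (5 min, room temperature) and challenged with TRH, 1 nM final.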

[16] = target: Thyrotropin-releasing hormone receptor (Homo sapiens) (UniProt P34981); experiment: qHTS assay to identify small molecule agonists of the thyrotropin-releasing hormone receptor (TRHR) signaling pathway (AID 1346891; calls by dose curve; further: series mostly up to about 58 µM)
Method in brief: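 Agonist-mode intracellular calcium readout: kinetic fluorescence over 3 min at 1 s intervals after compound addition to TRHR-HEK293 cells (18 h seeded, 2 h dye-loaded at 37 C). Fifteen concentrations, triplicates.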

[17] = target: Estrogen receptor beta (Homo sapiens) (UniProt Q92731); experiment: qHTS assay to identify small molecule agonists of the estrogen receptor beta (ER-beta) signaling pathway (AID 1259377; active means well fitted activation curve with a large enough effect in the signal ratio in the repeat runs, not every such curve was filed as active; the % refers to the signal ratio)
Method in brief: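 Ratiometric beta-lactamase FRET read-out came after 2 h substrate loading at room temperature. It followed 16 h compound treatment at 37C of GripTite HEK293T cells carrying a UAS-bla reporter, plated in 2% charcoal-stripped FBS medium.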

[18] = target: Estrogen receptor beta (Homo sapiens) (UniProt Q92731); experiment: qHTS assay to identify small molecule antagonists of the estrogen receptor beta (ER-beta) signaling pathway (AID 1259378; active means well fitted inhibition curve with a large enough effect in the signal ratio in the repeat runs, not every such curve was filed as active; the % refers to the signal ratio)
Method in brief: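 ER-beta-UAS-bla HEK293T cells in 2% charcoal-stripped FBS medium treated with compound plus 1nM final 17-beta-estradiol for 16 hr at 37C. Beta-lactamase reporter read by FRET substrate fluorescence after 2 hours at room temperature.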

[19] = qHTS assay to identify small molecule antagonists of the progesterone receptor (PR) signaling pathway - cell viability counter screen (AID 1346798); further: series mostly up to about 92 µM; nearly all actives have a fitted effect of over 50% in size
Method in brief: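 Cytotoxicity read as CellTiter-Glo luminescence (30 min, room temperature) in the same wells as the beta-lactamase readout. HEK293T PR-UAS-bla cells in charcoal-stripped 2% FBS received compound and R5020, then 16 h at 37C, 5% CO2.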

Measured: Potency

Chain of Thyrotropin receptor (Homo sapiens) (P16473 whole entry, looked up): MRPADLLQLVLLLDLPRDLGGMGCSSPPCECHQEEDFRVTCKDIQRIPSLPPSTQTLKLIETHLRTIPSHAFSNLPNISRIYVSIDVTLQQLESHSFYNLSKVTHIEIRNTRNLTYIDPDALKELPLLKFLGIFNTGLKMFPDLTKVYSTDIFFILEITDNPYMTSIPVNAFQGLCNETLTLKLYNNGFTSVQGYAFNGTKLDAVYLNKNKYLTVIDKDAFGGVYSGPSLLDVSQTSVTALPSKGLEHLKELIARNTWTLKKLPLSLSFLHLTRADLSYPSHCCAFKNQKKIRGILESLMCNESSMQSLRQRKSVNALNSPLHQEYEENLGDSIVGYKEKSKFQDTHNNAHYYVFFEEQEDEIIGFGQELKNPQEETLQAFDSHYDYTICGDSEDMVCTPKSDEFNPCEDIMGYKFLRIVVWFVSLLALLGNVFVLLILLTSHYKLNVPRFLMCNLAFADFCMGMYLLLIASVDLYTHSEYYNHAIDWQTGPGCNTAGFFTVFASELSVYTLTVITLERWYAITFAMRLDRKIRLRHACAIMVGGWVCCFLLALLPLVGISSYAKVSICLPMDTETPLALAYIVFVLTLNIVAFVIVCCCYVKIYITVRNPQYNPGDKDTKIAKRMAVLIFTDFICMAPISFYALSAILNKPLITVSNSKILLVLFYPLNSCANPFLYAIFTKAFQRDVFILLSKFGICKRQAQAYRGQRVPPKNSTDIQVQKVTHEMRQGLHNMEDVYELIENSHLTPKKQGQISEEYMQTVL
Chain of Thyrotropin-releasing hormone receptor (Homo sapiens) (P34981 whole entry, looked up): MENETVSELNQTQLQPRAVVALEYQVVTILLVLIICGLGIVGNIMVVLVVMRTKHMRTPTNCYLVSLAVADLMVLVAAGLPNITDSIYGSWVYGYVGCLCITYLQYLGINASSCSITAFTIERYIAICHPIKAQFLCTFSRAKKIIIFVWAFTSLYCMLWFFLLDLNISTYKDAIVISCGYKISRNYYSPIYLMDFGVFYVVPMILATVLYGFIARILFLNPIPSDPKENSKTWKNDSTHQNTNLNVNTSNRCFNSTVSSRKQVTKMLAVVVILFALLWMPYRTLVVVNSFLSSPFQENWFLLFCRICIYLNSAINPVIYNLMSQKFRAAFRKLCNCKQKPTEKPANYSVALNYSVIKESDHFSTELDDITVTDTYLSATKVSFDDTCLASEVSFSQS
Chain of Estrogen receptor beta (Homo sapiens) (Q92731 whole entry, looked up): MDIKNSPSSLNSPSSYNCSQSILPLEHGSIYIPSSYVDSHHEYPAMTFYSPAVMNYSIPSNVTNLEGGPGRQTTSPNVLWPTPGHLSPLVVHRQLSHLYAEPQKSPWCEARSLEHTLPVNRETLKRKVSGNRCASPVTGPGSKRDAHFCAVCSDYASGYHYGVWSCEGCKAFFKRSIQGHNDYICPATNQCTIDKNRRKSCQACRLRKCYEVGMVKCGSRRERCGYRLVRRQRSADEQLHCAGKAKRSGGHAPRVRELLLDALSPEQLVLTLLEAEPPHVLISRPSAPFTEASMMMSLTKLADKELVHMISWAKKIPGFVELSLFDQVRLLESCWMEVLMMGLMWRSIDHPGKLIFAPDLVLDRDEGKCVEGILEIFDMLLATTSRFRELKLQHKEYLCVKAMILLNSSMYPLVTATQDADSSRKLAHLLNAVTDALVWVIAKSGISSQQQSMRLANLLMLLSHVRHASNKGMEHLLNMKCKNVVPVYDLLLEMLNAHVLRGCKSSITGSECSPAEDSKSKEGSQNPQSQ
Chain of Progesterone receptor (Homo sapiens) (P06401 whole entry, looked up): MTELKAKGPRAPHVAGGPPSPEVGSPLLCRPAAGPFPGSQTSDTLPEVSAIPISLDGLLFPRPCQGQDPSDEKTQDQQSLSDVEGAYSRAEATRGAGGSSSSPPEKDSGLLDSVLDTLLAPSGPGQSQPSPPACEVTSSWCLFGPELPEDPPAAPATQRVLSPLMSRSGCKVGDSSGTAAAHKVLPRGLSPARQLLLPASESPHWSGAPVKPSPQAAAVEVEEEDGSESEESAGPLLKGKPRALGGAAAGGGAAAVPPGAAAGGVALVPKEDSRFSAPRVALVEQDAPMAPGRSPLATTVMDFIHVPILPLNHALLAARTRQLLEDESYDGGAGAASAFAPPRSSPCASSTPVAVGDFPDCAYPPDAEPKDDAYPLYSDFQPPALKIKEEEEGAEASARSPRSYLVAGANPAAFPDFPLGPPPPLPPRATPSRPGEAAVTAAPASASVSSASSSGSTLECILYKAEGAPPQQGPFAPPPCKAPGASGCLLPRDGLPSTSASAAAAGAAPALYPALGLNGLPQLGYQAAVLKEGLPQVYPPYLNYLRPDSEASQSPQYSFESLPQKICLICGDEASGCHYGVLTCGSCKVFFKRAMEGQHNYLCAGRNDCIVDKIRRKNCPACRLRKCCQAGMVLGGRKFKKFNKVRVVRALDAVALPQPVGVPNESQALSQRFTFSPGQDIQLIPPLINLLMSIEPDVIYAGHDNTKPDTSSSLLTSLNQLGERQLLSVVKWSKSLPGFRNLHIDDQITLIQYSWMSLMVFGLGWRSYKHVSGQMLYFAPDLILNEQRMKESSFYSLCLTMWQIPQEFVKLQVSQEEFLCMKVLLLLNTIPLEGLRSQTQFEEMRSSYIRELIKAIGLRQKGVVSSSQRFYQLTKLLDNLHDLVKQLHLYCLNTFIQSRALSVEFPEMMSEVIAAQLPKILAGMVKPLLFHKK
Chain of Estrogen receptor (Homo sapiens) (P03372 whole entry, looked up): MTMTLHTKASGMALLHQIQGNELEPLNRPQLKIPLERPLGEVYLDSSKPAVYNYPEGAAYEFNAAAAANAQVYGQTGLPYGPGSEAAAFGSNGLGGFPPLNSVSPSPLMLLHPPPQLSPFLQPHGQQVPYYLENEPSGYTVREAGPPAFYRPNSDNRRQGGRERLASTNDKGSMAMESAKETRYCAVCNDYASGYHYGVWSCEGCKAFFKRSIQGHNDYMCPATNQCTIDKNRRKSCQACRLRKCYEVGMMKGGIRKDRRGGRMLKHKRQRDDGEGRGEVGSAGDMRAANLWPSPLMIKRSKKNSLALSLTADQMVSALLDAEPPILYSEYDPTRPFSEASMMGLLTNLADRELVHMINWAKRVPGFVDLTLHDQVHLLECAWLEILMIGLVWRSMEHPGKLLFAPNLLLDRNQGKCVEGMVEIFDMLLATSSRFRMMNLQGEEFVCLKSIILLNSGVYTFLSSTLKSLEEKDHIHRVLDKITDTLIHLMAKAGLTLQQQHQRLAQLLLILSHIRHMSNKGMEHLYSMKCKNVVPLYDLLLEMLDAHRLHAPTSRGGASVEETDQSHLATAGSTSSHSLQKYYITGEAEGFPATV

COc1ccccc1OCC(O)COC(N)=O (centres undefined)
not listed: [17] | [18] | [19]
inactive: all other assays above

C=CC(C)(O)CC/C=C(\C)CCC=C(C)C (centres undefined)
not listed: [3] | [4] | [5] | [6] | [7] | [9] | [10] | [19]
inactive: all other assays above

O=C(O[C@@H](C(=O)O)[C@@H](OC(=O)c1ccccc1)C(=O)O)c1ccccc1
not listed: [5] | [6] | [7] | [9] | [15] | [16] | [17] | [19]
inactive: all other assays above

CC(C)(CO)[C@@H](O)C(=O)NCCC(=O)O
not listed: [5] | [10] | [11] | [17] | [18] | [19]
inactive: all other assays above

CC(=O)N[C@@H](CC(C)C)C(=O)O
not listed: [4] | [5] | [6] | [7] | [17] | [18]
inactive: all other assays above

OCc1ccccc1O
not listed: [3] | [5] | [17] | [18] | [19]
inactive: all other assays above

CC(C)S
not listed: [3] | [4] | [17] | [18]
inactive: all other assays above

CCCCC(=O)O[C@]1(C(=O)CO)[C@H](C)C[C@H]2[C@@H]3CCC4=CC(=O)C=C[C@]4(C)[C@@]3(F)[C@@H](O)C[C@@]21C
not listed: [3] | [5] | [9] | [11] | [15] | [16] | [17] | [18]
inactive: all other assays above

Reference: PubChem BioAssay (Tox21)
